Screening data (PubChem)
In the library only some 6.5% were active in any assay of this set; here they are far more common.
Fluor 339 460 = intrinsic fluorescence of library compounds, ex339/em460 – biochemical, MLSMR library, data from DPM-DC assay, artefact control, profiling panel. compound autofluorescence, ex339/em460 nm, NADH buffer; active compounds read high; 1 = no-compound wells, NADH background. fluorescence fold increase at 10 µM. 65,000 tested, 5.5% active;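 active = at 10 µM, mean starting fluorescence two-fold or more over control wells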;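 note: signal is the first read of a kinetic run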
PMK inhibit = inhibitors of Streptococcus pneumoniae phosphomevalonate kinase; purified PMK, PK/LDH-coupled NADH absorbance 340 nm; inhibition, % at 10 µM; 65,000 tested, 0.49% active; AID 539;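 active = top-ranked compounds by inhibition in the single 10 µM screen, taking a fixed number of the strongest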;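 note: 0% = full reaction with DMSO carrier and 100% = background rate without enzyme reaction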
MK inhibit = inhibitors of Streptococcus pneumoniae mevalonate kinase. purified MK, PK/LDH-coupled NADH absorbance 340 nm. inhibition, % at 10 µM. 65,000 tested, 0.48% active. AID 555;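 active = ranked among the strongest by inhibition in the single 10 µM screen, a fixed top-ranked set picked for dose follow-up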
A340 absorber = absorbance at 340 nm; AID 708; 65,000 tested, under 10 active; compound absorbance at 340 nm, fold over control; fold change at 10 µM;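 active = at 10 µM dose, initial 340 nm absorbance at least 2 fold that of control wells; inactive = change under 2 fold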;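 note: initial absorbance extrapolated from kinetic A340 decline of NADH oxidation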
DPM-DC inhibit = inhibitors of Streptococcus pneumoniae diphosphomevalonate decarboxylase; purified DPM-DC, PK/LDH coupled NADH fluorescence; calls only at 10 µM; 65,000 tested, 0.49% active;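 active = the 320 compounds with the highest percent inhibition in the single-dose primary screen, excluding strongly autofluorescent ones, cut at about 32% in these data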;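 note: kinetic rate of NADH fluorescence loss reporting ADP formed by the decarboxylase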
NADH coupling = blocks coupling enzymes of NAD/NADH assays. AID 774. 65,000 tested, 0.02% active. coupled PK/LDH NADH assays, four targets. IC50, µM (highest dose often 10 µM), without a hit: at the top dose inhibition;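 active = single-dose screening hits from any of four coupled enzyme assays that gave an IC50 when retested across doses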;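 note: the DPM-DC format reads NADH fluorescence rather than 340 nm absorbance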
Starred values were filed as active, the others as inactive; i = inactive; . = not tested or not shown; + = active, no number; ! = not confirmed by another sample.

SMILES	Fluor 339 460	PMK inhibit	MK inhibit	A340 absorber	DPM-DC inhibit	NADH coupling
CCOC(=O)c1snc(C(=O)NC2CCCCC2)c1N	2*	0	8	1	i	3%
CCCC(=O)Nc1ccc2oc(-c3cccnc3)nc2c1	2.8*	20	0	1	.	3%
CCOC(=O)c1[nH]c2ccc(OCC)cc2c1NC(=O)CN1CCN(c2ccccn2)CC1	3.9*	15	1	1.1	.	8%
O=C(CNCC1CCCO1)N1CCCc2ccccc21 (stereo not given)	1.1	0	14	1	i	5%
CCCCn1c(CNC(C)=O)nc2ccccc21	1.1	5	0	1	i	2%
Cc1nccc2[nH]c(=O)c(C(=O)NC3CCN(Cc4ccccc4)CC3)cc12	1.1	0	6	1.1	i	2%
CCn1c(=O)cc(OCC(=O)Nc2ccccc2C#N)c2ccccc21	1.1	7	4	1	i	12%
Cc1ccccc1-c1nc2cc(N)ccc2o1	3.1*	11	9	1	+	18%
O=C1C(=O)N(CCN2CCOCC2)C(c2ccncc2)/C1=C(/O)c1ccc2c(c1)OCO2 (stereo not given)	1.1	0	79*	1.1	i	26%
CCn1cc(C(=O)O)c(=O)c2cnc(N3CCN(C(=O)Nc4ccccc4)CC3)nc21	1.1	10	7	1	i	6%
COc1ccc(CN(C#N)c2nc(SC)nc(N(C)C)n2)cc1	1.1	0	0	1	i	0%
O=C(NC1CCCCC1)C(c1ccccc1)N1CCCC1 (stereo not given)	1.1	0	9	1.1	i	3%
Cn1c(N)c(C(=O)COC(=O)C2(c3cccc(F)c3)CCCC2)c(=O)n(C)c1=O	1.2	5	0	1	i	2%
CC(C)CCNc1nc2c(cc1C#N)COC(C)(C)C2	2.2*	0	5	1	.	3%
CCCn1cnc2c(c1=O)c1nc3ccccc3nc1n2CCC1=CCCCC1	2.3*	11	11	1	i	8%
Cc1oc(-c2ccc(Cl)cc2)nc1CN1CCC(C(=O)N2CCN(c3ccccn3)CC2)CC1	1.2	0	11	1.1	i	4%
S=C(NCC1CCCO1)n1nnc2ccccc21 (stereo not given)	1.1	2	6	1	i	2%
COC(=O)c1[nH]c2ccc(C)cc2c1NC(=O)CCN1CCN(C2CCCCC2)CC1	2.9*	2	3	1.1	i	6%
CC(C)(C)N1C(=O)c2ccc(C(=O)NCc3ccco3)cc2C1=O	1.1	0	9	1	i	3%
N#Cc1c(N)nc2c(c1-c1ccc3c(c1)OCO3)CCCCCC2	1.3	0	2	1.1	i	2%
Cc1cc(C)c2c(=O)n(CC(=O)NCCCN3CCOCC3)sc2n1	1.2	10	23	0.99	i	10%
CC(C)C(c1nnnn1CCc1ccccc1)N1CCOCC1 (stereo not given)	1.1	0	0	1	i	0%
Cc1ccc(C2NC(=O)c3c(sc4c3CCN(C)C4)N2)o1 (stereo not given)	1.6	7	5	1.1	i	9%
O=c1[nH]c2cc3c(cc2cc1CN(CC1CCCO1)S(=O)(=O)c1ccc(Cl)cc1)OCCO3 (stereo not given)	2.6*	8	9	1.1	i	7%
COCCCn1c2nc3ccccc3nc2c2c(=O)n(CC3CCCO3)cnc21 (stereo not given)	2.3*	0	13	1.1	.	7%
SMILES	Fluor 339 460	PMK inhibit	MK inhibit	A340 absorber	DPM-DC inhibit	NADH coupling
O=C(Nc1cccc2nsnc12)c1cccs1	3.6*!	11	6	1.1	.	9%
CCc1nn2c(=O)cc(CSc3nc4sc5c(c4c(=O)n3C)CCCC5)nc2s1	1	11	17	1	i	5%
CC(C)c1cc(C(F)(F)F)n2nc(C(=O)Nc3ccc4c(c3)OCO4)cc2n1	1	10	8	1	i	6%
Nc1c(S(=O)(=O)c2ccccc2)c2nc3ccccc3nc2n1Cc1ccco1	2.2*	7	8	1.1	.	8%
Cc1ccc2nc3c(cc(C(=O)NCc4cccnc4)c(=N)n3C(C)C)c(=O)n2c1	5*	11	3	1	.	7%
O=C(Nc1ccon1)c1cc(-c2ccccc2)nc2ccccc12	1.2	10	10	1	i	3%
CC(C(=O)NC1CCCC1)N(Cc1ccco1)C(=O)c1snc(C(=O)NC2CCCC2)c1N (stereo not given)	2.4*	20	1	1	i	15%
O=C(Cn1c(C(=O)N2CCN(C3CCCC3)CC2)cc2sccc21)c1ccccc1	0.94	8	6	0.95	i	6%
CCn1c(-c2ccc3[nH]c(C)c(C)c3c2)n[nH]c1=S	1.1	13	11	0.99	i	10%
O=C(Cn1c(=O)oc2ccccc21)N1CCCCC1	1.1	0	8	1	i	3%
COc1ccc2c(c1)OC13CCN(C)CC1C2C(C(=O)c1ccc(F)cc1)C(=O)N3 (stereo not given)	1	8	6	1	i	6%
CCN(CC)C(=O)c1cc2c(=O)n3cccc(C)c3nc2n1C	5*	9	11	1.1	.	10%
CCN(CC)CCCN(Cc1cc2cc3c(cc2[nH]c1=O)OCO3)C(=O)Nc1ccccc1OC	2.8*	5	7	1.2	+	15%
O=c1nc2c(-c3ccccc3F)n[nH]n2c2ccccc12	5.1*	0	2	1	.	1%
CC1(C)CC2CC(C)(CN2C(=O)c2cc(-c3ccccc3O)on2)C1 (stereo not given)	1.1	3	10	0.98	i	4%
CC(C)(C)N1C(=O)Cc2c1nc(N)c1c(N)nc(N3CCCCC3CO)c(C#N)c21 (stereo not given)	4.8*	15	0	1	.	8%
COc1ccccc1C(c1nnnn1C(C)(C)C)N1CCN(Cc2ccncc2)CC1 (stereo not given)	0.79	27*	0	1	i	16%
O=C1NC(c2ccncc2)Nc2ccccc21 (stereo not given)	2.5*	4	4	1	i	7%
N#Cc1nc(-c2ccccc2Cl)oc1N1CCOCC1	2*	0	0	1	.	0%
Cc1ccc(OCc2nc(C#N)c(NCc3ccco3)o2)cc1	1.1	16	5	1	i	7%
Cc1ccc2cc(C#N)c(NCc3ccco3)nc2c1	3.8*	11	9	1	.	10%
CCOc1ccccc1C1C(C(=O)Nc2ccccc2OC)=C(C)Nc2nnnn21 (stereo not given)	1.1	13	0	1	i	4%
COc1ccc(-c2ccc(-c3noc(-c4ccc(OC)c(OC)c4)n3)c(OC)n2)cc1	3.9*	15	14	1.1	.	15%
C/C=C(\CS(=O)(=O)c1ccccc1)S(=O)(=O)c1ccccc1	1	8	4	0.99	i	3%
